Broadly, the AC50 is the midpoint of the concentration-response curve, whichever way the signal moves.

SMILES strings stand for the structures. Calls of active or inactive are those of the source. The calls were made as follows: active = hit-call score of the fitted dose curve at least 0.9, where 1 is the maximum; inactive = score below 0.9.

The experiment in a line: CCTE_Shafer_MEA_acute_firing_rate_mean: CCTE's Neural Acute Assay for Mean Firing Rate, Shafer Lab (AID 2284009).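 Also: analyzed for loss of signal so actives lower firing rate relative to DMSO.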 Summed up:
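Percent change in well-mean firing rate was derived from extracellular spikes detected at 8x rms noise (300-5000 Hz band-pass) before and after a 40-min compound exposure. Cultures were primary rat cortical neurons, tested at 0.03-40 uM.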
On to `CCCCC(CC)COC(=O)c1ccccc1O` (stereo not given), for which the call was inactive.

On to `O=C1CCCN1CCO`, for which the result was inactive.

Take `Nc1ncn([C@@H]2O[C@H](CO)[C@@H](O)[C@H]2O)c(=O)n1`: the AC50 was 7.63 nM (active).

Consider `O=C(c1ccc(O)cc1)c1ccc(O)cc1O`, for which the result was inactive.

For `CCO[Si](C)(OCC)OCC`, the call was inactive.

Regarding `Nc1ccc(N)c(Cl)c1`, the compound was classed as inactive.

Take `C=C[Si](OC(C)=O)(OC(C)=O)OC(C)=O`: the outcome was inactive.

With `CN1C(=O)N(C)C(O)C1O` (stereo not given), the outcome was inactive.

As for `CCCCC(CC)COCC1CO1` (stereo not given), the compound was classed as inactive.

As for `CO[Si](OC)(OC)c1ccccc1`, the compound was called inactive.

Values taken from PubChem BioAssay (EPA / NIEHS).
